In the supplement of paper PMC11732987, “Enantioselective OTUD7B fragment discovery through chemoproteomics screening and high-throughput optimisation” (Communications Chemistry, 2025):

Experiments:
Test in all cases: log2 ratio of Biotin-Ahx-Ub-VS probe labelling (fragment/DMSO); higher = less target engagement (more negative = stronger competition), active = hit call of the paper (q ≤ 0.05, log2 ratio ≤ -1)
Details in all cases: compound concentration: 200 uM; treatment time: 3 h
[1] = compound: CC(C)CN(C1CC1)C(=O)CCl
Summary of the method: (§1)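 In triplicate, 495 µg of HEK293T lysate per sample was incubated with fragment at 200 µM or vehicle for 3 h. Biotin-Ahx-Ub-VS was then added to 0.5 µM final for 1 h, and labelled DUBs were captured with NeutrAvidin, digested with LysC and trypsin, and measured by diaPASEF LC-MS/MS. Data are average log2 fragment/vehicle ratios by unpaired t-test from global-median-normalised Spectronaut label-free quantities, restricted to proteins with ≥2 unique peptides.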

[2] = compound: CC(NC(=O)CCl)c1cccs1
Summary of the method: as §1

[3] = compound: CC1CCCCC1NC(=O)CCl
Summary of the method: as §1

[4] = compound: CC1CCCCN1C(=O)CCl
Summary of the method: as §1

[5] = compound: CC1CN(CC(C)O1)C(=O)CCl
Summary of the method: as §1

[6] = compound: CN(C1CCCCC1)C(=O)CCl
Summary of the method: as §1

[7] = compound: Cc1cc(NC(=O)CCl)no1
Summary of the method: as §1

[8] = compound: Cc1cccc(NC(=O)CCl)c1
Summary of the method: as §1

[9] = compound: Cc1nc(NC(=O)CCl)sc1C
Summary of the method: as §1

[10] = compound: Cc1nnc(NC(=O)CCl)s1
Summary of the method: as §1

[11] = compound: Cl.Cc1ncsc1CNC(=O)CCl
Summary of the method: as §1

[12] = compound: ClCC(=O)N1CCCCCCC1
Summary of the method: as §1

[13] = compound: ClCC(=O)NC1(CCCC1)C#N
Summary of the method: as §1

[14] = compound: ClCC(=O)NCC1CCC1
Summary of the method: as §1

[15] = compound: ClCC(=O)NCC1CCCO1
Summary of the method: as §1

[16] = compound: ClCC(=O)NCc1ccco1
Summary of the method: as §1

[17] = compound: ClCC(=O)Nc1cccc(Cl)c1
Summary of the method: as §1

Measured: log2 ratio of Biotin-Ahx-Ub-VS probe labelling

OTUD6B (UniProt Q8N6M0)
Chain of UniProt Q8N6M0 (Q8N6M0 whole entry): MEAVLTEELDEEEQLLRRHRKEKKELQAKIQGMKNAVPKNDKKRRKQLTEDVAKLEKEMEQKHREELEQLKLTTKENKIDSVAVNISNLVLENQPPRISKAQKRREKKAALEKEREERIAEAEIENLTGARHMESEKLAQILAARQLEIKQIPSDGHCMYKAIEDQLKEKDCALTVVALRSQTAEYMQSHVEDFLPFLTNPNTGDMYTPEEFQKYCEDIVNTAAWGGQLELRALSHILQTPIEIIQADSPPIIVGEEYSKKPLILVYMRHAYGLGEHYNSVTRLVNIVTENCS
inactive: [1] 0.0114 | [2] -0.285 | [3] 0.0184 | [4] -0.269 | [5] -0.538 | [6] -0.0327 | [7] -0.167 | [8] -0.274 | [9] -0.338 | [10] -0.283 | [11] -0.0694 | [12] -0.286 | [13] -0.29 | [14] -0.356 | [15] 0.00691 | [16] -0.225
active: [17] -1.19

UniProt O00487
inactive: [1] -0.123 | [2] -0.134 | [3] -0.0855 | [4] -0.115 | [5] -0.19 | [6] -0.0571 | [7] 0.0118 | [8] -0.116 | [9] -0.0519 | [10] -0.139 | [11] 0.0936 | [12] -0.0818 | [13] -0.263 | [14] -0.192 | [15] -0.162 | [16] -0.0244 | [17] -0.0223

BAP1 (UniProt Q92560)
inactive: [1] 0.0148 | [4] -0.422 | [5] -0.661 | [6] -0.252 | [12] -0.0644 | [15] -0.549
active: [2] -2.33 | [3] -1.53 | [7] -2.59 | [8] -1.83 | [9] -1.05 | [10] -1.34 | [11] -2.85 | [13] -3.06 | [14] -1.81 | [16] -1.81 | [17] -2.97

USP22 (UniProt Q9UPT9)
inactive: [1] 0.0555 | [2] 0.184 | [3] -0.0563 | [4] 0.000369 | [5] 0.0274 | [6] 0.0658 | [7] -0.433 | [8] -0.357 | [9] -0.117 | [10] 0.0632 | [11] 0.00275 | [12] -0.145 | [13] 0.0376 | [14] 0.219 | [15] -0.0487 | [16] 0.0686 | [17] -0.655

USP24 (UniProt Q9UPU5)
Chain of UniProt Q9UPU5 (Q9UPU5 whole entry): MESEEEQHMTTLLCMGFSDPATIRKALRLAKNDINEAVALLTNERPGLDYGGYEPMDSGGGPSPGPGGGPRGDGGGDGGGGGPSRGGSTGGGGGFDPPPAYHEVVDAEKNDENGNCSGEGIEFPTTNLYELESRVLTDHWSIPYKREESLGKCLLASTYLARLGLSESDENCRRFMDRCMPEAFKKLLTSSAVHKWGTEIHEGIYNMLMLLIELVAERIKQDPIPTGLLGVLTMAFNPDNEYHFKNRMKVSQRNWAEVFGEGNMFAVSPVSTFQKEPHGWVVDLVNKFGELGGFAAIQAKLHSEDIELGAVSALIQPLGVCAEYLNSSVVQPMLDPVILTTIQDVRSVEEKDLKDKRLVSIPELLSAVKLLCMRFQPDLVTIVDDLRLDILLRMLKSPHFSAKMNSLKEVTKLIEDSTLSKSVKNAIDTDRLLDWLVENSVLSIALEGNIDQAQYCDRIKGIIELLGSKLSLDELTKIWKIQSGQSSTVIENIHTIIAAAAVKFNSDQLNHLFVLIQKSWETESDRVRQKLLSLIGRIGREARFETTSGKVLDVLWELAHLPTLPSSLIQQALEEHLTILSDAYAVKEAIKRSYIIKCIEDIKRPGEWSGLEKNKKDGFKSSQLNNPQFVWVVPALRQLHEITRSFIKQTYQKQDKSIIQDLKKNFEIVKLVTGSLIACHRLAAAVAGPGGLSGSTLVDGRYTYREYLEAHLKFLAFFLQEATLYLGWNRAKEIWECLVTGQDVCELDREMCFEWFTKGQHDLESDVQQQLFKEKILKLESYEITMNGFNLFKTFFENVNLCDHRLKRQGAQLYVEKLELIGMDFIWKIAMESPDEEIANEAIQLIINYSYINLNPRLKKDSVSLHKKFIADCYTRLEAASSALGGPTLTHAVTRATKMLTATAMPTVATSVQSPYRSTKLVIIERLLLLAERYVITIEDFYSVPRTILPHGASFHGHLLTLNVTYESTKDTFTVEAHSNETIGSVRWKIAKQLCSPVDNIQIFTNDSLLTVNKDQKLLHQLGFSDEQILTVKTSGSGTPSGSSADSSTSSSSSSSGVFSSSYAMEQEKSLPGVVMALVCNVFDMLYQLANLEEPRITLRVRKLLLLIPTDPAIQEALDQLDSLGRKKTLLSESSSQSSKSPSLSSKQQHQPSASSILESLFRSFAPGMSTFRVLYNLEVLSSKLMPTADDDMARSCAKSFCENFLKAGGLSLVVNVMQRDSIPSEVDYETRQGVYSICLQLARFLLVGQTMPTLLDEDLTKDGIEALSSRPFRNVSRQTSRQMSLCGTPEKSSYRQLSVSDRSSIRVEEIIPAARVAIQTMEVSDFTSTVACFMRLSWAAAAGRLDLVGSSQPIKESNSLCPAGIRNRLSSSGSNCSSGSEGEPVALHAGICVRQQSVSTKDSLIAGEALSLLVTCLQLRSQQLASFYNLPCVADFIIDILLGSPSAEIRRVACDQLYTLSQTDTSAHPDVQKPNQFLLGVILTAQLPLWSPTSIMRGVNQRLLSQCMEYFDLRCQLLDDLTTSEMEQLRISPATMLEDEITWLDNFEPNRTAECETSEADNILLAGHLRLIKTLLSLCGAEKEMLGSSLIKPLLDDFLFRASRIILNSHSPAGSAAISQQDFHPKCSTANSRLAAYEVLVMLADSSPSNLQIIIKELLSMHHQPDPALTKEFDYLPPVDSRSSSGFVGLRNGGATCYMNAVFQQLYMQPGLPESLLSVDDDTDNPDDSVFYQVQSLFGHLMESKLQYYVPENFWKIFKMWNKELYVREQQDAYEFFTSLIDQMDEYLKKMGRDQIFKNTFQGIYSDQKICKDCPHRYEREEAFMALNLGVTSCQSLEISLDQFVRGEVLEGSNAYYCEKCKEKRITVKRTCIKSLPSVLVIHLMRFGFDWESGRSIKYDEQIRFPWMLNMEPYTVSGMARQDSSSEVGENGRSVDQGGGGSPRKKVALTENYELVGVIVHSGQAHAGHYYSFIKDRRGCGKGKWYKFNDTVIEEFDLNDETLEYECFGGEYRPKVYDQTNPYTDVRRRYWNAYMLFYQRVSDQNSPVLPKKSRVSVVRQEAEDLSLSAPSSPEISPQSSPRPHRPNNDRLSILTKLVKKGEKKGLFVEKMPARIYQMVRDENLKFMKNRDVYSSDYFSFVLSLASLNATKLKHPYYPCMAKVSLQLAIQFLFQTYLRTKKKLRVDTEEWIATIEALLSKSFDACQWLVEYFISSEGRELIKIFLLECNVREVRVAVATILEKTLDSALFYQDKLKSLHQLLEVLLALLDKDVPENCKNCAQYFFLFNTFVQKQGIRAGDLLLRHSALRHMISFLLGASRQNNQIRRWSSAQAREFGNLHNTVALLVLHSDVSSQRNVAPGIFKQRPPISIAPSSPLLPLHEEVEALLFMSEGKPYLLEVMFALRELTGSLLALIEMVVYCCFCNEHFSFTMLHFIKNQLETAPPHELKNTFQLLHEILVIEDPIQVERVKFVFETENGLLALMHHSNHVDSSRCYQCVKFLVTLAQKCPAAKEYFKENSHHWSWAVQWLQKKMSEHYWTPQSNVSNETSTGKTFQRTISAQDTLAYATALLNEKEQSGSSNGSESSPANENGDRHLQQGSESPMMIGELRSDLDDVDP
active: [17] -1.4
inactive: [1] -0.191 | [2] -0.0286 | [3] -0.426 | [4] -0.579 | [5] -0.301 | [6] -0.575 | [7] -0.201 | [8] -0.537 | [9] -0.319 | [10] -0.639 | [11] -0.322 | [12] -0.475 | [13] -0.116 | [14] 0.00205 | [15] 0.122 | [16] -0.238

COPS5 (UniProt Q92905)
Chain of UniProt Q92905 (Q92905 whole entry, looked up): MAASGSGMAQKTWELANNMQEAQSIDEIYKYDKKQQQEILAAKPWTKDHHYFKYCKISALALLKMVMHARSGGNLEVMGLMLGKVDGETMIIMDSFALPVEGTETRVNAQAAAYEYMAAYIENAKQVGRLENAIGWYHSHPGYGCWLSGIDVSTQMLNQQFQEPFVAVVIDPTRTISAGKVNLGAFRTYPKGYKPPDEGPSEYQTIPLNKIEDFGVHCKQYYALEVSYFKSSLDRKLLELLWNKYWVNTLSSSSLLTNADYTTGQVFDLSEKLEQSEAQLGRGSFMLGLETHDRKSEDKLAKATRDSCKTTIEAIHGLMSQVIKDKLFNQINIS
inactive: [1] -0.228 | [2] 0.105 | [3] -0.102 | [4] -0.0488 | [5] -0.0269 | [6] 0.0396 | [7] -0.141 | [8] -0.303 | [9] -0.00505 | [10] -0.0303 | [11] 0.0391 | [12] 0.0347 | [13] 0.203 | [14] 0.0382 | [15] 0.0301 | [16] 0.0105 | [17] 0.27

USP8 (UniProt P40818)
Chain of UniProt P40818 (P40818 whole entry): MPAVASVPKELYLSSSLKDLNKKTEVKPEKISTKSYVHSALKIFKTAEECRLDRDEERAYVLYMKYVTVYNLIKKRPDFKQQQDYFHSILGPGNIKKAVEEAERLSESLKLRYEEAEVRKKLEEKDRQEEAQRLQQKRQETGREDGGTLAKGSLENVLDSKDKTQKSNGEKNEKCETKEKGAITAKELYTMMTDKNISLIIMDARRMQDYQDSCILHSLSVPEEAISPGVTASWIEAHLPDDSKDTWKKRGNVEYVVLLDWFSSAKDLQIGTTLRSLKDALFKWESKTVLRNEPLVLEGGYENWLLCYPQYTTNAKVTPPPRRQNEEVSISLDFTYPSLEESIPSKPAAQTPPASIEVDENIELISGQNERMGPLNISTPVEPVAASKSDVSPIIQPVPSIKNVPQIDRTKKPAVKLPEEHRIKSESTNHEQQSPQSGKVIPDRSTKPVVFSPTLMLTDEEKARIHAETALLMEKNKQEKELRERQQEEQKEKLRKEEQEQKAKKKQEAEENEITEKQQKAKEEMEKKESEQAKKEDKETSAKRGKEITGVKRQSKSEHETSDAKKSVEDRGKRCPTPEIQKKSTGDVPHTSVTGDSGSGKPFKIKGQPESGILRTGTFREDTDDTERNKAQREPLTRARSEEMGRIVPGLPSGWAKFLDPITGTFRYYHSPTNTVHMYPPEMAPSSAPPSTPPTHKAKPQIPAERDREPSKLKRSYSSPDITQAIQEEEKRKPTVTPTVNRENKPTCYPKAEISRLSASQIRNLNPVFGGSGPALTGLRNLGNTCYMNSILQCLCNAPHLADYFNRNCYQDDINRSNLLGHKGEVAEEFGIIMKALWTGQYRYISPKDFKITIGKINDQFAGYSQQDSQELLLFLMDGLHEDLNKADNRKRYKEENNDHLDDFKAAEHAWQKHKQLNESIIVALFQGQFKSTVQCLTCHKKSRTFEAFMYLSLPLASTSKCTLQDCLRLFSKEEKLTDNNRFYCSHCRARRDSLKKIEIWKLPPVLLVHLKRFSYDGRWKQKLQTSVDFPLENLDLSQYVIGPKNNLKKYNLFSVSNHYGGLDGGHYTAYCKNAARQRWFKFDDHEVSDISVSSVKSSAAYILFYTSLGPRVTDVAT
inactive: [1] 0.058 | [2] -0.288 | [3] -0.13 | [4] -0.147 | [5] -0.531 | [6] -0.314 | [7] -0.16 | [8] -0.0703 | [9] -0.125 | [10] -0.197 | [11] -0.245 | [12] -0.233 | [13] -0.572 | [14] -0.442 | [15] 0.167 | [16] -0.538 | [17] -0.963

USP14 (UniProt P54578)
inactive: [1] -0.0633 | [2] 0.0378 | [3] -0.306 | [4] -0.639 | [5] -0.518 | [6] -0.00359 | [7] -0.188 | [8] -0.184 | [9] 0.051 | [10] -0.437 | [11] -0.178 | [12] -0.0389 | [13] -0.0892 | [14] 0.0427 | [15] 0.00941 | [16] -0.0561 | [17] -0.675

EIF3H (UniProt O15372)
inactive: [1] -0.185 | [2] 0.239 | [3] -0.385 | [4] -0.0794 | [5] -0.144 | [6] 0.0605 | [7] 0.0219 | [8] 0.0847 | [9] 0.0871 | [10] 0.0591 | [11] 0.337 | [12] 0.342 | [13] -0.198 | [14] -0.00227 | [15] 0.038 | [16] 0.206 | [17] 0.176

USP42 (UniProt Q9H9J4)
inactive: [1] 0.361 | [2] -0.342 | [3] -0.295 | [4] -0.305 | [5] -0.42 | [6] -0.0896 | [7] 0.113 | [8] 0.381 | [9] 0.125 | [10] 0.374 | [11] 0.49 | [12] 0.0331 | [13] -0.72 | [14] -0.299 | [15] -0.0821 | [16] -0.125 | [17] 0.584

OTUB1 (UniProt Q96FW1)
Chain of UniProt Q96FW1 (Q96FW1 whole entry): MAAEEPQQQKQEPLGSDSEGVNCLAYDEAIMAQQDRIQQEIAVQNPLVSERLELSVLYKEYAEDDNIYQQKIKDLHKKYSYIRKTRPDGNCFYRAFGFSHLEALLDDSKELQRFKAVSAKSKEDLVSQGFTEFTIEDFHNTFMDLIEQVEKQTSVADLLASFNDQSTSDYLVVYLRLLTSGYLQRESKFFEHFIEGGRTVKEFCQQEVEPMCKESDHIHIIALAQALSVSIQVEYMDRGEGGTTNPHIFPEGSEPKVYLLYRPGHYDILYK
inactive: [1] -0.0296 | [2] 0.137 | [3] -0.0525 | [4] -0.264 | [5] -0.26 | [6] 0.0388 | [7] 0.388 | [8] 0.123 | [9] 0.281 | [10] 0.165 | [11] -0.174 | [12] 0.116 | [13] -0.247 | [14] -0.422 | [15] 0.252 | [16] -0.0321 | [17] -0.286

UniProt Q5T2D3
Chain of UniProt Q5T2D3 (Q5T2D3 whole entry): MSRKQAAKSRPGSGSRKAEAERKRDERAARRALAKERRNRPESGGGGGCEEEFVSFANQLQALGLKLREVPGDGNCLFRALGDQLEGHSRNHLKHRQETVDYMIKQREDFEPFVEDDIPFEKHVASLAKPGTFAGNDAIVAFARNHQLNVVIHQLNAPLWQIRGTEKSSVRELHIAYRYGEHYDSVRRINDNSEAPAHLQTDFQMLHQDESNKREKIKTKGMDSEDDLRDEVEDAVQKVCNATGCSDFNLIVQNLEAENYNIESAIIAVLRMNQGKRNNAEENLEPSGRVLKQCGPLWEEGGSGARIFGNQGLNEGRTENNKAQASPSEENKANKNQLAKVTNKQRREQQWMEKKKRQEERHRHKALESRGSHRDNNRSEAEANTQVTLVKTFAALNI
inactive: [1] 0.0213 | [2] -0.301 | [3] -0.208 | [4] -0.128 | [5] -0.269 | [6] -0.159 | [7] -0.226 | [8] -0.0544 | [9] -0.17 | [10] -0.141 | [11] -0.0477 | [12] -0.0257 | [13] -0.314 | [14] -0.239 | [15] -0.00242 | [16] -0.0389 | [17] -0.998
